12-LOX inh: blocks human arachidonate 12S-lipoxygenase; actives 1.1% (n = 580,000); Potency, µM (series often up to 108 µM), without a hit: at the highest dose activity change, negative = inhibition, actives largely listed as inhibitors; purified 12hLO, xylenol orange hydroperoxide absorbance; P18054; AID 1671190; further: on the % scale 0 is the no-effect control and ±100 the full control effect
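Purified human 12hLO (150 nM final) in 25 mM Hepes, 0.01% Triton X-100, pH 7.0 was preincubated 15 min at room temperature with compound. Then 40 uM arachidonic acid was added, 30 min. Hydroperoxide was read by Fe-XO absorbance ratio 573/405 nm.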
EPAC1 agonist: agonists of human EPAC1; O95398; EPAC1 agonist qHTS, biochemical assay; response scale: 100% = response to 6.5 mM cAMP; Potency, µM (highest dose often 154 µM), for inactives: at the highest dose activation, usual class: activators; actives 0.073% (n = 360,000); further: nearly all actives have a fitted effect of over 60% in size
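Normalized to 6.5 mM cAMP, activity reflects EPAC1-catalysed release of BODIPY-GDP from Rap1B, followed kinetically over 30 min at 480 nm excitation, 540 nm emission. Reaction contained 100 nM EPAC1, 250 nM Rap1B-BODIPY-GDP, 50 uM GDP.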
EPAC2 antagonist: blocks human EPAC2 exchange factor. Q8WZA2. EPAC2 GEF exchange of Rap1B-BODIPY-GDP, fluorescence. Potency, µM (highest dose often 114 µM), without a hit: at the highest dose activity, negative = inhibition, most hits filed as inhibitors. actives 0.18% (n = 360,000). AID 720708; further: on the % scale 0 is the no-effect control and ±100 the full control effect; nearly all actives have a fitted effect of over 45% in size
USP1 inh: USP1/UAF1 (human) deubiquitinase inhibition | recombinant USP1/UAF1, Ub-Rhodamine cleavage fluorescence | actives 0.23% (n = 390,000) | AID 743255 | Potency, µM (highest dose often 57.1 µM), inactives show top-dose activity change, negative = inhibition, hits mostly inhibitors; further: on the % scale 0 is the no-effect control and ±100 the full control effect; nearly all actives have a fitted effect of over 60% in size
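1 nM enzyme complex + cpd, 15 min RT; start with Ub-Rho 150nM final; kinetic fluorescence ex 480/em 540, 6 reads q60 s. Buffer 50mM HEPES pH 7.8, 0.5mM EDTA, 0.1 mg/ml BSA, 1mM TCEP, 0.01% Tween-20.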
EPAC2 agonist: EPAC2 (human) agonism | Q8WZA2 | EPAC2 activation, biochemical qHTS; response scale: 100% = 6.5 mM cAMP response | Potency, µM (titrated, usually from 154 µM), for inactives: top-dose activation, most hits filed as activators | actives 0.079% (n = 360,000) | AID 720711; further: nearly all actives have a fitted effect of over 50% in size
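Readout is BODIPY fluorescence (480 nm excitation, 540 nm emission), which falls as labeled GDP is exchanged off Rap1B. EPAC2 at 100 nM acted on 250 nM RAP1B-BODIPY-GDP with 50 uM GDP present.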
EPAC1 antagonist: blocks human EPAC1 exchange factor. O95398. EPAC1 GEF assay, Rap1b-BODIPY-GDP exchange fluorescence. Potency, µM (top dose mostly 115 µM), for the others: top-dose activity change, negative = inhibition, hits mostly inhibitors. actives 0.14% (n = 360,000). AID 720709;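 further: plate controls were vehicle for no effect and positive control for full effect; nearly all actives have a fitted effect of over 50% in size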
Numbers without * were called inactive; i = inactive; u = inconclusive; x = no result given; ! = not active in a repeat; [ ] = another dose, or the depositor's remark. Sampled rows, rich in hits. Any-hit rate of the full collection: about 1.3%. The call rests on the fitted dose curve; in most records, active means well fitted curve in the direction sought with a large enough effect; inconclusive means small, poorly fitted or top-dose-only effect, or another doubt; inactive means no such curve, though single readings can be large; an effect the other way counts as inactive or inconclusive. Potency means the concentration at half of the fitted maximal effect.

SMILES	12-LOX inh	EPAC1 agonist	EPAC2 antagonist	USP1 inh	EPAC2 agonist	EPAC1 antagonist
CC(=O)NC(CCc1ccc(Cl)c(Cl)c1)c1cccc(O)c(=O)c1 (centres undefined)	40µM*	-7%	2%	-20%	7%	10%
Cc1ccccc1NC1=C/C(=N\S(=O)(=O)c2ccc(C(=O)O)cc2)c2ccccc2C1=O	u	1%	50µM*	1.3µM*	17%	40µM*
COc1cc(NS(=O)(=O)c2ccc(Nc3nc(-c4ccccc4)cs3)cc2)nc(OC)n1	u	-2%	-6%	-23%	-1%	79µM*
CC(=O)Nc1ccccc1-c1c(C)nn2c1N(C(=O)Cc1ccccc1)CCC2	6%[176 µM]	x	x	x	x	x
CNC(=S)NNC(=O)c1cccc(Cl)c1	46%	x	x	x	x	x
Cn1c(SCC(=O)NCc2cccs2)nnc1-c1ccc2c(c1)OCCCO2	5%	x	x	x	x	x
CNC(=S)N/N=C(\C)c1ccc(Cl)c(Cl)c1	40µM*	9%	-13%	-11%	5%	-7%
Cc1ccc(C(=O)NC(=S)Nc2cccc(NC(=O)c3ccccc3)c2)cc1[N+](=O)[O-]	25µM*	9%	-5%	-12%	13%	16%
CC(=O)Nc1ccc(NC2=C/C(=N/S(=O)(=O)c3cccs3)c3ccccc3C2=O)cc1	-37%	10%	-3%	16µM*	14%	-2%
CCc1ccc(CCC(=O)NNc2cccc(Cl)c2)cc1	16µM*	x	x	x	x	x
CC1CCN(CCCNC(=O)c2cc3cc(F)ccc3[nH]2)CC1	-13%	x	x	x	x	x
Cc1noc(-c2ccc3c(c2)OCO3)c1C(=O)NCCSCc1ccco1	6%	x	x	x	x	x
CC(=O)Nc1ccc(Nc2nc(-c3cc4ccccc4oc3=O)cs2)cc1	u	-3%	-1%	u	4%	-25%
CN(C)Cc1ccccc1-c1cc(N(C)C)ncn1	40µM*	x	x	x	x	x
Cc1ccc(S(=O)(=O)N2CCc3ccccc3CC2)cc1	1%	5%	-21%	-6%	10%	-17%
Cc1cccc(C)c1OCc1nnc(NC(=O)Nc2ccc(F)cc2)s1	-16%	x	x	x	x	x
CC1(c2ccccc2)N(Cc2ccccc2C#N)C(=O)OC12CCN(Cc1c[nH]c3ccccc13)CC2 (centres undefined)	32µM*	x	x	x	x	x
CNC(=O)C1(N2CCC[C@H]2C(=O)N2CCC[C@@H]2COC)CCCCC1	22µM*	x	x	x	x	x
Cc1cnc(C)c(C)n1	-2%[176 µM]	x	x	x	x	x
O=C1NN(c2ccc(Cl)c(Cl)c2)C(=O)/C1=C/c1ccc(-c2ccccc2C(=O)O)o1	u	8%	1%	u	10%	u
O=C(O)c1cccc(NC(=S)NC(=O)c2ccc(-c3ccccc3)cc2)c1	u	3%	-4%	-10%	4%	2%
COc1ccc2noc3c2c1C(=O)c1ccccc1-3	13%	100µM*	456%	4µM*	u	i
COc1cc(/C=C(\C#N)c2nc3ccccc3o2)cc(OC)c1OC	49%	x	x	x	x	x
COc1cccc(C2=CC(=O)C[C@H](c3ccc(Cl)cc3)C2)c1	-2%	8%	0%	-8%	16%	-6%
O=C(Nc1nc(-c2c[nH]c3ccccc23)cs1)C1CCC1	50µM*	x	x	x	x	x
C/C(CC(=O)Nc1cc(Cl)ccc1Cl)=N\NC(N)=S	u	8%	-2%	-5%	8%	0%
CC(C)c1cccc(OCCN2CCCC2)c1	0.63µM*	4%	9%	-19%	2%	-5%
O=C1c2ccccc2-c2onc3ccc(NCCCn4ccnc4)c1c23	x	100µM*	406%	28µM*	-86%	335%
CCCCNCc1ccc(F)cc1	1%	x	x	x	x	x
COc1ccc(CN2C(=O)C(n3ccc4ccccc43)c3cc(OC(F)(F)F)ccc32)cc1 (centres undefined)	40µM*	x	x	x	x	x

Assay outcomes as filed in PubChem BioAssay.
